Bioassay records deposited in PubChem BioAssay by National Center for Advancing Translational Sciences (NCATS).
In the library only some 3.7% were active in any assay of this set; here they are far more common.
B2AR arrestin ag: qHTS assay of beta-arrestin-biased ligands of beta2-adrenergic receptor: NCGC Sytravon Library Screen | Beta-2 adrenergic receptor (Homo sapiens), P07550 | HTLA Tango cells, beta-arrestin recruitment, luciferase luminescence, 18 h | Potency, µM (doses to about 46.1 µM), most hits filed as activators | 44,000 tested, under 10 active | AID 1347077, 2019;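 also: potency is read from the fitted curve at half-maximal effect; 0% = DMSO and full agonism = EC100 isoproterenol or metaproterenol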
Target sequence (P07550 whole entry, looked up): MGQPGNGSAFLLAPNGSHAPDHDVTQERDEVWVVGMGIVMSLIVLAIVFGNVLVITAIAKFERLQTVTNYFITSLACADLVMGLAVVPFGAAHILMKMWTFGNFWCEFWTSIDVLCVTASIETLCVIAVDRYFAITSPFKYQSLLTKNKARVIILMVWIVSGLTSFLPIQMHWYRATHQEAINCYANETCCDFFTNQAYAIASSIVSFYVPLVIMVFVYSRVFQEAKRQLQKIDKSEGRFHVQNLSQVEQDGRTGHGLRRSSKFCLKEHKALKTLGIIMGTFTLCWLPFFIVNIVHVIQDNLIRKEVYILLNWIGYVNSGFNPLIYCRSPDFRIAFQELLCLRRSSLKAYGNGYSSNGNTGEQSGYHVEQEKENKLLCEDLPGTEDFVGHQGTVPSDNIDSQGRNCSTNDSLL
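Tango cells (recombinant beta2-AR, beta-arrestin, tTA-driven luciferase), 1500/well in DMEM 1% FBS, treated 18 h at 37 °C with compounds up to 46 µM; luciferin mix added, luminescence read after 15 min; %activity curves fitted and curve-classed.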
GPR32 ag: qHTS for Agonists of Human Resolvin D1 Receptor DRV1; AID 1346428, 2018; CHO-K1 GPR32 beta-arrestin PathHunter luminescence, 90 min; zero percent set by DMSO-only wells; actives 2.5% (n = 48,000); activation, % at 76.9 µM; Probable G-protein coupled receptor 32 (Homo sapiens), O75388;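 active = activation of at least 60% and not above a set upper limit, about 1 call in 100 departs from these limits; inconclusive = activation of 40% to 60%, or above that upper limit; inactive = activation under 40%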; also: 0% is about no effect
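Using DMSO wells as EC0, agonist-induced signal was taken as chemiluminescence from beta-Gal reconstituted upon beta-arrestin recruitment to GPR32 in CHO-K1 cells after 90 min compound treatment.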
HTT-AS act: Primary qHTS for Identification of Small Molecule Activators of Huntingtin-Antisense Promoter Activity; HEK293 HTT-AS promoter firefly luciferase reporter, 24 h; response scale: percent change from vehicle, -100% = no light; Potency, µM (highest dose often 57.5 µM), inactives show at the highest dose activity change, positive = activation, actives largely listed as activators; actives 0.24% (n = 48,000); AID 1508624, 2021; also: potency is read from the fitted curve at half-maximal effect; nearly all actives have a fitted effect of over 55% in size
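HEK293 cells carrying firefly luciferase reporters were seeded at 2,500 per well in Opti-MEM and cultured for 24 h. They were then treated with compounds at up to 57.5 uM final for 24 h at 37 degrees C before Dual-Glo luminescence readout.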
TSG101-PTAP inh: qHTS Validation Assay for Inhibitors of HIV-1 Budding by Blocking the Interaction of PTAP/TSG101: Sytravon Library Screen. 44,000 tested, under 10 active. Tumor susceptibility gene 101 protein (Homo sapiens), Q99816. Potency, µM (doses to about 115 µM), usual class: inhibitors. Fluorescence polarization, FITC-PTAP peptide/Tsg101, 20 min; also: potency is read from the fitted curve at half-maximal effect; 0% is about no effect
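Read-out is FITC fluorescence polarization. Compounds were added to Tsg101 binding domain (10 uM final), then FITC-PTAP peptide (50 nM final), 20 min at r.t. Total S+P intensity flags fluorescent compounds.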
GALK inh: qHTS Assay for Inhibitors of Human Galactokinase (GALK): NCGC Sytravon Library Screen. P51570. recombinant GALK, Kinase-Glo ATP luminescence, 1 h. Potency, µM (top dose mostly 57.5 µM), without a hit: at the highest dose activity, negative = inhibition, actives largely listed as inhibitors. 44,000 tested, under 10 active. AID 1347072, 2019;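 also: plate controls were full GALK reaction for no effect and reaction lacking GALK for full effect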
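Compounds were pinned into ATP buffer, then GALK-galactose mix was added (final 5 nM enzyme, 35 uM ATP, 100 uM galactose, pH 8.0). After 1 h at room temperature, Kinase-Glo Plus was added and luminescence read.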
HTT promoter inh: Primary qHTS for Identification of Small Molecule Inhibitors of Huntingtin Promoter Activity; HEK293 HTT promoter firefly luciferase reporter, 24 h; Potency, µM (series often up to 57.5 µM), for inactives: at the top dose activity change, negative = inhibition, usual class: inhibitors; actives 0.93% (n = 48,000); also: potency is read from the fitted curve at half-maximal effect; nearly all actives have a fitted effect of over 50% in size
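Firefly luciferase signal from promoter-reporter HEK293 cells was scaled between vehicle (0%) and zero RLU (-100%). Compounds were tested at final concentrations of up to 57.5 uM over 24 h at 37 degrees C. PTC124 at 50 uM final served as control inhibitor.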
Numbers without * were called inactive; i = inactive; u = inconclusive; x = no result shown; ! = not active in a repeat; [ ] = dose if it differs, or a comment. Unless noted, calls follow the shape of the dose curve; as a rule, active = well fitted curve in the direction sought with a large enough effect; inconclusive = small, poorly fitted or top-dose-only effect, or another doubt; inactive = no such curve, though single readings can be large; an effect the other way counts as inactive or inconclusive.

SMILES | B2AR arrestin ag | GPR32 ag | HTT-AS act | TSG101-PTAP inh | GALK inh | HTT promoter inh
CCc1ccccc1NC(=O)CSc1nnc(COc2ccccc2Cl)o1 | i | 69* | -3% | i | 2% | u
CC(=O)Nc1ccc(S(=O)(=O)NCc2cccn2Cc2cccc(C)c2)cc1 | i | 88* | -16% | i | 1% | -22%
C#C[C@]1(O)CC[C@H]2[C@H]3CCc4cc(OC)ccc4[C@H]3CC[C@@]21C | x | x | u | x | x | -8%
C=CCn1c(=O)c2cnc(Nc3ccc(N4CCN(C)CC4)cc3)nc2n1-c1cccc(C(C)(C)O)n1 | x | x | -38% | x | x | u
Cc1nc(-c2ccc(OCC(C)C)c(C#N)c2)sc1C(=O)O | x | -4 | -81% | x | x | 5µM*!
Cc1cccc(-c2nc(SCc3cc(=O)c4c(C)cc(C)cc4[nH]3)n[nH]2)c1 | i | 116* | -41% | i | -1% | -25%
Cc1cc(C)cc(NS(=O)(=O)c2ccc3[nH]cc(C(=O)NCc4ccco4)c(=O)c3c2)c1 | i | 99* | -58% | i | 7% | u
CC(=O)c1ccc(N2CCN(C(=O)CS(=O)(=O)c3cccc4nsnc34)CC2)cc1 | i | 88* | -23% | i | 2% | -21%
CCc1ccc(N=C2NC(=O)CC(C(=O)Nc3ccc(OC)cc3)S2)cc1 (stereo not drawn) | i | 92* | 16%[11.5 µM] | i | 3% | -6%[11.5 µM]
N#Cc1c(NC(=O)c2cccc3ccccc23)sc2c1CCCC2 | x | x | -32% | x | x | -30%
CCOc1ccc(C(=O)Nc2ccc3nc(SCc4ccccc4)sc3c2)cc1 | i | 63* | -18% | i | 6% | -20%
Cc1ccc(C)c(N2CCN(C(=O)C3CCN(c4nc(-c5ccc(C(C)C)cc5)no4)CC3)CC2)c1 | i | -18 | -93% | i | 0% | 0.11µM*
CN1CCC(CNc2ccc3ncc(-c4cccc(OC(F)(F)F)c4)n3n2)CC1 | x | x | -30% | x | x | u
Cc1ccc(NC(=O)c2nc(-c3ccncc3)no2)c(Cl)c1 | i | 5 | u | i | 3% | 67%
C=CC(=O)Nc1cccc(Sc2nc(Nc3ccc(N4CCN(C)CC4)cc3)ncc2Cl)c1 | x | x | -23% | x | x | -16%
COCCCNC(=O)c1sc2nc(C)c(C(=O)Nc3ccc(C)cc3C)c(-c3ccc(Br)cc3)c2c1N | i | -1 | -18% | i | -2% | u
CCCC(O)c1nc2ccccc2n1CCCCOc1ccc(OC)cc1 (stereo not drawn) | i | 91* | -36% | i | 3% | -36%
Cc1cc(C=c2sc3nc4ccccc4n3c2=O)c(C)n1-c1ccccc1 | x | x | -83% | x | x | u
O=C(O)c1cccc(-c2noc(-c3ccccc3F)n2)c1 | x | 3 | 4% | x | x | 7.9µM*!
CCOc1ccccc1N1CC(c2nc3ccccc3n2CCCOc2ccccc2OC)CC1=O (stereo not drawn) | i | -11 | 7% | i | 6% | 2%
Cc1nn(-c2ccc(F)cc2)c(-n2cccc2)c1C(=O)N1CCN(c2ccc(F)cc2)CC1 | i | 28 | -34% | i | 1% | 28µM*
COc1ccc(-c2cc(C(F)(F)F)nc(SCC(=O)NC(C)c3ccccc3)n2)cc1 (stereo not drawn) | i | 106* | -17% | i | 23% | -18%
COc1ccc(C(=O)NC(c2ccccc2Cl)c2cc(Cl)c3cccnc3c2O)cc1 (stereo not drawn) | i | -54 | -41% | i | 2% | 8.9µM*
CCCC(CCC)(C(=O)OCC)C(=O)OCC | x | -2 | -1% | x | x | 4%
COc1ccccc1NC(=O)CSc1ncc(CO)n1Cc1ccc(F)cc1 | i | 65* | -26% | i | 0% | -14%
SMILES | B2AR arrestin ag | GPR32 ag | HTT-AS act | TSG101-PTAP inh | GALK inh | HTT promoter inh
COc1cc(OC)c(C=CS(=O)(=O)Cc2ccc(OC)c(NCC(=O)O)c2)c(OC)c1 | x | x | -42% | x | x | u
CC1(C)Cc2c(-c3ccccc3)c(-c3ccc(Cl)cc3)c(CC(=O)O)n2C1 | x | x | -31% | x | x | -22%
CCCCN1CC(c2nc3ccccc3n2CCCCOc2cc(C)cc(C)c2)CC1=O (stereo not drawn) | i | 7 | -46% | i | -11% | u
CC(=O)Nc1ccc2nc(SCCOc3ccc(C)cc3)sc2c1 | i | 45 | -7% | i | -9% | -6%
CNC(=O)c1ccc(C)c(-n2c(C)cc(OCc3ccc(F)cc3F)c(Br)c2=O)c1 | x | x | 2% | x | x | -8%
CCCCn1c(-c2ccc(C)cc2)c(C)n2c3c(=O)n(C)c(=O)n(C)c3nc12 | i | 85* | -2% | i | 1% | -27%
Cc1ccc(Nc2nc(-c3ccccc3)nc3ccccc23)cc1 | i | u | -29% | i | 2% | -29%
Cc1ccc(-n2cc(-c3ccccc3)nc2S(=O)(=O)CC(=O)Nc2ccc(F)cc2)cc1 | i | -21 | 3.2µM* | i | 2% | 49%
COc1ccc(-c2cn3nc(N4CCC(C(=O)Nc5cccc(Cl)c5)CC4)sc3n2)cc1 | i | 78* | u | i | 5% | 15%
Cc1cc(C)c2c(=O)cc(CSc3n[nH]c(C)n3)[nH]c2c1 | i | 7 | -8% | i | -8% | 6%
CCc1ccc(S(=O)(=O)Nc2ccc3oc(C)c(C(=O)OCCOC)c3c2)cc1 | i | 64* | x | i | u | x
COc1cc(OC)cc(C(=O)Nc2ccc3nc4c(c(Nc5ccc(OC)c(OC)c5)c3c2)CCCC4)c1 | i | 85* | -63% | i | -1% | u
Cc1cc(C)cc(C(=O)Nc2ccc(-c3cn4cccnc4n3)cc2)c1 | i | 103* | -22% | i | 8% | -12%
COc1ccc(S(=O)(=O)N(CC(=O)NC(C)c2ccccc2)c2ccc(C)cc2)cc1OC (stereo not drawn) | i | 76* | -53% | i | 3% | u
